We go through 31 molecules from PubChem BioAssay (NCATS).

Test [1] has as its target Catechol O-methyltransferase (Homo sapiens) (UniProt P21964). Briefly: Confirmatory Screen for Target Class Profiling of Small Molecule Inhibitors of Methyltransferases (AID 1745852; calls by dose curve; on activity change, negative = inhibition: on the % scale 0 is the no-effect control and ±100 the full control effect). As to conditions: MTase-Glo luminescence, SAH detection, recombinant enzyme; measured here: COMT max response; stronger effect = lower value.
In test [2] the target is Guanidinoacetate N-methyltransferase (Homo sapiens) (UniProt Q14353). Described as above. As to conditions: MTase-Glo luminescence, SAH detection, recombinant enzyme; activity change, negative = inhibition: at 57.3 µM (top of the series).
For test [3], the target named is Nicotinamide N-methyltransferase (Homo sapiens) (UniProt P40261). The test is described as above. As to conditions: MTase-Glo luminescence, SAH detection, recombinant enzyme; measured here: NNMT max response; stronger effect = lower value.
Test [4] concerns the target Phenylethanolamine N-methyltransferase (Homo sapiens) (UniProt P11086). Described as above. As to conditions: MTase-Glo luminescence, SAH detection, recombinant enzyme; measured here: PNMT max response; stronger effect = lower value.
Test [5] addresses Glutathione peroxidase 1 (Homo sapiens) (UniProt P07203). Description: Primary qHTS Assay for Inhibitors of Recombinant Selenoprotein Glutathione Peroxidase 1 (GPX1) (AID 1845191). Further: nearly all actives have a fitted effect of over 65% in size. In short, it runs like this: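 NADPH consumption tracked by fluorescence at 340/450 nm between t=0 and t=15 min, room temperature. Final mix: 10 nM GPX1, 100 nM glutathione reductase, 1 mM GSH, 0.5 mM NADPH, 0.5 mM cumene hydroperoxide, 0.01% BSA; 30 min compound–enzyme preincubation.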
(qHTS replaces the single test concentration by a dilution series.)

A short description of test [6]: NCATS anti-infectives library activity on HEK293 viability as a counter-qHTS vs the C. elegans viability qHTS (AID 1745854). Further: on the % scale 0 is the no-effect control and ±100 the full control effect. The procedure, abridged: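 CellTiter-Glo luminescence, read on a CCD imager, scored viability of HEK293 cells after 24 hr compound exposure at 37C. Library tested in several concentrations, 1:5 steps, up to 41.7 uM; digitonin served as control.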

A short description of test [7]: NCATS anti-infectives library activity on the primary C. elegans qHTS viability assay (AID 1745855; calls by dose curve). As to conditions: C. elegans worm area imaging, day 7; at 41.8 µM (top of the series) unless noted. In short, it runs like this:
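Titration-based screen in worms: eggs hatched overnight in M9, L1 larvae fed TOP10 capsules in S medium with compound, incubated 21 °C for 7 days; fluorescent objects gated by size and intensity at days 0, 3 and 7.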

Test [8] has as its target Metallo-beta-lactamase type 2 (Klebsiella pneumoniae) (UniProt C7C422). Description: qHTS to identify inhibitors of the New Delhi Metallo-beta-lactamase (NDM): assay validation screen against the NCATS LOPAC Collection (AID 1794843). Further: on the % scale 0 is the no-effect control and ±100 the full control effect. The procedure, abridged:
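Absorbance at 485 nm from nitrocefin turnover (50 uM solution added), read at plateau, gives the read-out. Compounds in DMSO were incubated first with 2 nM final NDM-1 in pH 7.0 HEPES buffer containing 1 uM ZnSO4 and 0.01% Tween20.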

Records with an inconclusive call do not appear. Calls of active or inactive are those of the source. Unless noted, the call rests on the fitted dose curve; in most records, active means well fitted curve in the direction sought with a large enough effect; inconclusive means small, poorly fitted or top-dose-only effect, or another doubt; inactive means no such curve, though single readings can be large; an effect the other way counts as inactive or inconclusive.

Chain of Metallo-beta-lactamase type 2 (Klebsiella pneumoniae) (C7C422 whole entry, looked up): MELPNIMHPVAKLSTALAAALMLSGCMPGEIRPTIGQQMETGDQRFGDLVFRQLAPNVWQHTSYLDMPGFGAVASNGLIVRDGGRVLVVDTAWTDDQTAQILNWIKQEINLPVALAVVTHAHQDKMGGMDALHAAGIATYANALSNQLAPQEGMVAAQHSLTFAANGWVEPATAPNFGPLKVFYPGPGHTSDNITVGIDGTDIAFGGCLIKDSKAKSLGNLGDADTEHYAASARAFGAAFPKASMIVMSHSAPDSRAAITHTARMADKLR
Chain of Glutathione peroxidase 1 (Homo sapiens) (P07203 whole entry, looked up): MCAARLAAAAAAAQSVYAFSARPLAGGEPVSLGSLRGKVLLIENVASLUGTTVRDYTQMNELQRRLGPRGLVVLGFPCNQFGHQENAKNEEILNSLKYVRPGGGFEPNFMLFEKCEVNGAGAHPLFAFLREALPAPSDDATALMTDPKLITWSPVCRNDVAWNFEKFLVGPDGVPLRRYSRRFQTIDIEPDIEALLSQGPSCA
Chain of Nicotinamide N-methyltransferase (Homo sapiens) (P40261 whole entry, looked up): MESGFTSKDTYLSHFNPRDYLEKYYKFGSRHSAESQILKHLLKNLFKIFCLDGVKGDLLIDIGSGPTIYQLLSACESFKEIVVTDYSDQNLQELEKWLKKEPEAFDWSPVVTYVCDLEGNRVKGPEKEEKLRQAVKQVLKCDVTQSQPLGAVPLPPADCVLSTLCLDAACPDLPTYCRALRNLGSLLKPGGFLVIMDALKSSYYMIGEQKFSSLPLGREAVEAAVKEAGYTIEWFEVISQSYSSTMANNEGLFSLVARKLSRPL
Chain of Phenylethanolamine N-methyltransferase (Homo sapiens) (P11086 whole entry, looked up): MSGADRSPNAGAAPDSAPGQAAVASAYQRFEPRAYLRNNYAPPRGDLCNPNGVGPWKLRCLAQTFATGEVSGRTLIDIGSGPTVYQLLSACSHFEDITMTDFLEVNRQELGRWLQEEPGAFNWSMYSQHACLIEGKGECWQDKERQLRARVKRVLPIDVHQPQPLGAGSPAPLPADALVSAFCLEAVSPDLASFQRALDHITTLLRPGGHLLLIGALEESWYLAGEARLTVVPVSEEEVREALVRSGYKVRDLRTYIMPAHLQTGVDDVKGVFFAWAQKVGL
Chain of Catechol O-methyltransferase (Homo sapiens) (P21964 whole entry, looked up): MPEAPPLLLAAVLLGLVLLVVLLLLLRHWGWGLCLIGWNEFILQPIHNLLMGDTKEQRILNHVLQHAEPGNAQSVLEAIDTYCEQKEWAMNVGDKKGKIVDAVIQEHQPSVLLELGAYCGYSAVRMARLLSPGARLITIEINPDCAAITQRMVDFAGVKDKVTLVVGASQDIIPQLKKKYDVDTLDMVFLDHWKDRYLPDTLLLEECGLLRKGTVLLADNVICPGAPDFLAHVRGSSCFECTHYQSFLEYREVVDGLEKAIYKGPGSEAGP

With `CC(O)C(O)[C@H]1CNc2nc(N)[nH]c(=O)c2N1` (stereo partly specified), the activity in test [1] is -9.57%; in test [3], -14.2%; in test [4] it was -4.71%. Further, in test [2], the activity change, negative = inhibition worked out at 4.12%. For the same molecule, the Potency entry in test [5] was “inactive”.
For the molecule `NC(=O)c1ccccc1`, the outcome in test [6] and in test [7] was “inactive” each time. Moreover, the Potency result in test [8] is “inactive”.
Take `NCC(O)C1CCCCCCC1` (stereo unspecified): the activity in test [1] was -3.91%; in test [3] it was -12%; in test [4], -45.1%. For the same molecule, the activity change, negative = inhibition in test [2] turned out to be 2.24%. The Potency result in test [8] and in test [5] was “inactive” throughout.
On to `NC1CONC1=O` (stereo unspecified), for which the Potency entry in test [8] was “inactive”.
On the same count and under the same terms, as for `N#CC(=C(\N)Sc1ccccc1N)/C(C#N)=C(/N)Sc1ccccc1N`, the entry is “inactive”; as for `Nc1nc2ccc(Cl)cc2c2nc(-c3ccco3)nn12`, “inactive”; as for `Nc1ccc(-c2nc3ccc(-c4nc5ccc(N)cc5[nH]4)cc3[nH]2)cc1`, “inactive”.
`CN1CCC2(CCN3CCc4c(oc5ccccc45)C3C2)N(C)C1=O` (stereo unspecified): the Potency entry in test [8] and in test [5] was “inactive” each time.
Turning to `Oc1ccc(/C=C/c2ccc(/C=C/c3ccc(O)cc3)c(Br)c2)cc1`, the Potency result in test [8] and in test [5] was “inactive” throughout.
As for `CC(=O)[C@H]1CCC2C3CC=C4C[C@@H](OS(=O)(=O)O)CC[C@]4(C)C3CC[C@@]21C` (stereo partly specified), the Potency result in test [8] and in test [5] was “inactive” in each case.
Consider `NCC(O)c1ccc(O)c(O)c1` (stereo unspecified), for which the Potency entry in test [8] and in test [5] was “inactive” each time.
With `C[C@]12C=CC(=O)C=C1CC[C@@H]1C2=CC[C@]2(C)[C@@H](C(=O)CN3CCN(c4cc(N5CCCC5)nc(N5CCCC5)n4)CC3)CC[C@@H]12`, the Potency result in test [8] and in test [5] was “inactive” throughout.
Consider `NCCC1CCCC(CCN)N1` (stereo unspecified), for which the Potency entry in test [8] and in test [5] was “inactive” throughout.
Regarding `Cc1nc(N=Nc2ccc(S(=O)(=O)O)cc2S(=O)(=O)O)c(COP(=O)(O)O)c(C=O)c1O`, the Potency entry in test [8] and in test [5] was “inactive” each time.
For the molecule `CN(C)CCCc1cc(C(=O)Nc2ccc(-c3ccncc3)cc2)ccc1O`, the Potency result in test [8] and in test [5] was “inactive” in each case.
In the case of `CCCCOC(=O)NS(=O)(=O)c1sc(CC(C)C)cc1-c1ccc(Cn2c(CC)nc3c(C)cc(C)nc32)cc1`, the Potency entry in test [8] and in test [5] was “inactive” in each case.
With `CC(=O)SC1CC2=CC(=O)CC[C@]2(C)C2CC[C@@]3(C)C(CC[C@@]34CCC(=O)O4)C12` (stereo partly specified), the Potency entry in test [8] and in test [5] was “inactive” each time.
Consider `c1ccc(CN2CCC3(CCCc4ccccc43)CC2)cc1`, for which the Potency entry in test [8] and in test [5] was “inactive” in each case.
With `CCc1ccc2c(-c3cccc(Cl)c3)nc(=O)n(CC)c2n1`, the Potency entry in test [8] and in test [5] was “inactive” in each case.
For the molecule `Nc1ccc(N2C(=O)c3ccccc3C2=O)c(Cl)c1`, the Potency result in test [8] and in test [5] was “inactive” each time.
`CC(N)=O`: the Potency result in test [8] and in test [5] was “inactive” throughout.
Regarding `NC[C@@H]1O[C@H](c2ccccc2)Cc2c1ccc(O)c2O`, the Potency result in test [8] and in test [5] was “inactive” throughout.
`O=C(O)C1=CCCN(CCON=C(c2ccccc2)c2ccccc2)C1`: the Potency entry in test [8] and in test [5] was “inactive” in each case.
Consider `O=C1NC(=O)c2cc(Nc3ccccc3)c(Nc3ccccc3)cc21`, for which the Potency result in test [8] and in test [5] was “inactive” in each case.
As to `COc1cccc(OC)c1OCCNCC1CSc2ccccc2O1` (stereo unspecified), the Potency result in test [8] and in test [5] was “inactive” in each case.
With `COc1cc(C(O)CO)ccc1O` (stereo unspecified), the Potency entry in test [8] and in test [5] was “inactive” each time.
Take `CSC(=N)N`: the Potency entry in test [8] and in test [5] was “inactive” each time.
As to `CCCCC[C@H](CC(=O)NO)C(=O)N[C@H](C(=O)N1CCC[C@H]1CO)C(C)C`, the Potency entry in test [8] and in test [5] was “inactive” in each case.
Take `CCSC(=N)N`: the Potency entry in test [8] and in test [5] was “inactive” each time.
For `COc1ccc(C(=O)NCc2cccnc2)cc1C(=O)NCc1cccnc1`, the Potency result in test [8] and in test [5] was “inactive” throughout.
On to `COc1cc(N)c(Cl)cc1C(=O)OCCN1CCCCC1`, for which the Potency entry in test [8] and in test [5] was “inactive” each time.
